Each compound was assayed against Hexose transporter 1 (Plasmodium falciparum) (UniProt O97467) (assay: ST_JUDE_LEISH: Cytotoxicity at 2uM final concentration against transgenic Leishmania Mexicana promastigotes LmPfHT that are glucose transport deficient and complemented with the Plasmodium falciparum hexose transporter. Activity is measured by DNA content using SYBR green in vitro).
Format: functional
`CC(Nc1ncc(-c2ccsc2)c(-c2nccs2)n1)c1ccc2c(c1)OCCO2` (stereo not drawn) showed an inhibition of 5.47%. `Cc1ccc2[nH]c(C)cc(=NN=Cc3ccc(Cl)cc3)c2c1` showed an inhibition of 0.61%. Compound `O=C(Cc1ccc(-n2cnnn2)cc1)N(Cc1cncn1Cc1cccc(C(F)(F)F)c1)CC1CC1` has an inhibition of -1.38%. Work on `CCc1n[nH]c(C(=O)Nc2cccc(N3CCCC3)c2)c1C` yielded an inhibition of 1.73%. `CN(Cc1cccc(F)c1)C1CCN(c2cc(NC(=O)c3ccc(F)cc3)ccn2)CC1` gave an inhibition of 6.01%. `COc1cc(C(=O)NC2CCc3ccccc32)cc(Cl)c1OC` (stereo not drawn) showed an inhibition of -0.96%. `COCC(C)n1c(C)cc(C(=O)CSc2nnc(Nc3ccccc3)s2)c1C` (stereo not drawn) was tested, and the inhibition was 1.49%. `COc1ccc2nccc([C@@H](O)CN3CCC(NC(=O)Cc4cc5ccccc5s4)CC3)c2c1` gave an inhibition of 6.59%. `CCOc1cc(C(=O)NC2CC(C)(C)NC(C)(C)C2)ccc1-c1nc2cc(Cl)ccc2[nH]1` was tested, and the inhibition was 1.71%. `CCNc1cc(C)nc(Nc2ccc(NC(=O)c3cccs3)cc2)n1` showed an inhibition of 5.9%. `CCN(CC)CCN(Cc1ccc(-c2ccc(C(F)(F)F)cc2)cc1)C(=O)Cn1c(CCc2cccc(C#N)c2)nc(=O)c2ccccc21` showed an inhibition of 1.83%. `O=C(Nc1ccc(C(=O)Nc2cccc(C3=NCCN3)c2)cc1)Nc1ccc(C2=NCCN2)cc1` showed an inhibition of 0.34%. `CCOC(=O)c1cn(CC)c2cc(OCc3ccccc3)ccc2c1=O` gave an inhibition of 0.36%. `O=C(Nc1ccc(-c2ccc(-c3nc4cc(C(F)(F)F)ccc4[nH]3)s2)cc1)c1c[nH]cn1` showed an inhibition of 7.24%. `CCOC(=O)CNC(=O)N(CCN(Cc1ccccc1)C(=O)NCC(=O)OCC)Cc1ccccc1` showed an inhibition of 2.07%. `COc1ccc(-c2cnc(N)c(-c3ccc(C(N)=O)cc3)c2)cc1OC` was tested, and the inhibition was 3.4%. For `Cc1ccc2[nH]c3c(NCCCN(C)C)ncnc3c2c1`, the inhibition was -0.22%. `O=C(NCCCCN1CCN(c2cccc3c2OCCO3)CC1)c1ccc(NC(=O)c2cc(Cl)cc(Cl)c2)cc1` gave an inhibition of 2.75%. Work on `CCOc1cc(C)ccc1C1CCN(CCN2CCC(CNC(=O)c3ccc(-c4ccc(C(F)(F)F)cc4)cc3)CC2)CC1` yielded an inhibition of 2.7%. Work on `O=C(CN1CCN(C(=O)c2ccco2)CC1)Nc1ccccc1Br` yielded an inhibition of -1.64%. With `COc1ccc2nc(Nc3nc(-c4ccccn4)cs3)sc2c1` the inhibition was 16%. `CN(C)CCOC(=O)C1(O)CCC2CC1C2(C)C` (stereo not drawn) was tested, and the inhibition was 2.06%. `CCCCCCCC/C=C\CCCCCCCC(=O)NCc1ccc(O)c(OC)c1` showed an inhibition of 7.4%. `O=C(Nc1ccc(C(F)(F)F)cc1)c1ccc(NCCCN2CCCCCC2)c([N+](=O)[O-])c1` showed an inhibition of 6.55%. Work on `CN(C)CCN(C)Cc1cccc(-c2ccc3c(Nc4cc(O)c(Cl)cc4F)ccnc3c2)c1` yielded an inhibition of -0.99%. Work on `CC(C)(NCc1ncc[nH]1)c1nc(-c2ccc(Cl)c(O)c2)c(-c2ccncc2)[nH]1` yielded an inhibition of 3.34%. For `CC(=O)Oc1c(Cl)c(C)nc(C)c1-c1ccc(Oc2ccc(Cl)cc2)cc1`, the inhibition was 9.67%. `Cc1cc(N[C@@H](Cc2ccccc2)C(=O)NCCc2ccccc2)nc(NCCc2ccc(F)cc2)n1` was tested, and the inhibition was -1.86%. `Cc1cc(Cl)c(S(=O)(=O)N(C)c2ccccc2)cc1OCC(=O)NC1CCCCC1` was tested, and the inhibition was 1.38%. Compound `COc1ccc(CNC(=O)NC2CCN(c3ccnc(Nc4ccc(OC)cc4)n3)C2)cc1` (stereo not drawn) has an inhibition of 1.7%. `O=C(Nc1cccc(-c2nn3ccccc3c2-c2ccnc(Nc3cccc(F)c3)n2)c1)c1c(F)ccc(F)c1Cl` showed an inhibition of 10.4%. For `CC1(C)N=C(N)N=C(N)N1CCc1ccccc1`, the inhibition was 7.56%. Compound `N#Cc1cc(C(=O)Nc2ccccc2)c(N)nc1SCC(=O)Nc1ccc(Br)cc1` has an inhibition of 5.88%. For `O=C(NCCc1ccc(Cl)c(Cl)c1)c1ccc(CNC(=O)c2ccc(O)c(-c3ccc(Cl)c(Cl)c3)c2)cc1`, the inhibition was 1.15%. Work on `COc1nc2c(CCN3CC[C@@H](NCc4cc(C#N)c5c(c4)CCO5)[C@@H](O)C3)ccnc2cc1F` yielded an inhibition of 4.07%. With `O=C(NCCCCCN1CCC(c2c[nH]c3ccccc23)CC1)Nc1cccc(I)c1` the inhibition was 12.6%. `COc1ccc(-c2cccc(NC(=O)c3cccc(Cl)c3)c2)cc1CN1CCN(C)CC1` gave an inhibition of 12%. In the case of `COc1cc(NCCCCCNc2cc(Cl)nc3ccccc23)nc2ccccc12`, the inhibition was 2.23%. `COc1ccc2ncc(F)c(CCN3CCC(NCc4cc(C)c5c(c4)OCCO5)CC3)c2n1` gave an inhibition of 15.4%.

Each compound was assayed against Glucose transporter (Leishmania mexicana) (UniProt O61059) (assay: ST_JUDE_LEISH: Cytotoxicity at 2uM final concentration against transgenic Leishmania Mexicana promastigotes LmGT2 that are glucose transport deficient and complemented with the L. Mexicana glucose transporter 2. Activity is measured by DNA content using SYBR green in vitro).
Format: functional
In the case of `CC(Nc1ncc(-c2ccsc2)c(-c2nccs2)n1)c1ccc2c(c1)OCCO2` (stereo not drawn), the inhibition was 7.42%. `Cc1ccc2[nH]c(C)cc(=NN=Cc3ccc(Cl)cc3)c2c1` gave an inhibition of -1.26%. `O=C(Cc1ccc(-n2cnnn2)cc1)N(Cc1cncn1Cc1cccc(C(F)(F)F)c1)CC1CC1` was tested, and the inhibition was 1.66%. In the case of `CCc1n[nH]c(C(=O)Nc2cccc(N3CCCC3)c2)c1C`, the inhibition was -1.36%. `CN(Cc1cccc(F)c1)C1CCN(c2cc(NC(=O)c3ccc(F)cc3)ccn2)CC1` gave an inhibition of 6.94%. `COc1cc(C(=O)NC2CCc3ccccc32)cc(Cl)c1OC` (stereo not drawn) was tested, and the inhibition was -0.41%. Work on `COCC(C)n1c(C)cc(C(=O)CSc2nnc(Nc3ccccc3)s2)c1C` (stereo not drawn) yielded an inhibition of -0.94%. `COc1ccc2nccc([C@@H](O)CN3CCC(NC(=O)Cc4cc5ccccc5s4)CC3)c2c1` showed an inhibition of 1.96%. For `CCOc1cc(C(=O)NC2CC(C)(C)NC(C)(C)C2)ccc1-c1nc2cc(Cl)ccc2[nH]1`, the inhibition was 1.1%. In the case of `CCNc1cc(C)nc(Nc2ccc(NC(=O)c3cccs3)cc2)n1`, the inhibition was 1.85%. `CCN(CC)CCN(Cc1ccc(-c2ccc(C(F)(F)F)cc2)cc1)C(=O)Cn1c(CCc2cccc(C#N)c2)nc(=O)c2ccccc21` showed an inhibition of 2.44%. Compound `O=C(Nc1ccc(C(=O)Nc2cccc(C3=NCCN3)c2)cc1)Nc1ccc(C2=NCCN2)cc1` has an inhibition of -0.6%. With `CCOC(=O)c1cn(CC)c2cc(OCc3ccccc3)ccc2c1=O` the inhibition was 4.59%. `O=C(Nc1ccc(-c2ccc(-c3nc4cc(C(F)(F)F)ccc4[nH]3)s2)cc1)c1c[nH]cn1` showed an inhibition of 8.27%. `CCOC(=O)CNC(=O)N(CCN(Cc1ccccc1)C(=O)NCC(=O)OCC)Cc1ccccc1` gave an inhibition of 1.35%. With `COc1ccc(-c2cnc(N)c(-c3ccc(C(N)=O)cc3)c2)cc1OC` the inhibition was 5.07%. In the case of `Cc1ccc2[nH]c3c(NCCCN(C)C)ncnc3c2c1`, the inhibition was -0.28%. `O=C(NCCCCN1CCN(c2cccc3c2OCCO3)CC1)c1ccc(NC(=O)c2cc(Cl)cc(Cl)c2)cc1` gave an inhibition of 3.56%. In the case of `CCOc1cc(C)ccc1C1CCN(CCN2CCC(CNC(=O)c3ccc(-c4ccc(C(F)(F)F)cc4)cc3)CC2)CC1`, the inhibition was 1.5%. For `O=C(CN1CCN(C(=O)c2ccco2)CC1)Nc1ccccc1Br`, the inhibition was -3.97%. `COc1ccc2nc(Nc3nc(-c4ccccn4)cs3)sc2c1` was tested, and the inhibition was 5.62%. `CN(C)CCOC(=O)C1(O)CCC2CC1C2(C)C` (stereo not drawn) gave an inhibition of 2.45%. With `CCCCCCCC/C=C\CCCCCCCC(=O)NCc1ccc(O)c(OC)c1` the inhibition was 5.67%. `O=C(Nc1ccc(C(F)(F)F)cc1)c1ccc(NCCCN2CCCCCC2)c([N+](=O)[O-])c1` was tested, and the inhibition was 6.28%. Compound `CN(C)CCN(C)Cc1cccc(-c2ccc3c(Nc4cc(O)c(Cl)cc4F)ccnc3c2)c1` has an inhibition of -2.95%. `CC(C)(NCc1ncc[nH]1)c1nc(-c2ccc(Cl)c(O)c2)c(-c2ccncc2)[nH]1` gave an inhibition of 3.01%. With `CC(=O)Oc1c(Cl)c(C)nc(C)c1-c1ccc(Oc2ccc(Cl)cc2)cc1` the inhibition was 4.45%. For `Cc1cc(N[C@@H](Cc2ccccc2)C(=O)NCCc2ccccc2)nc(NCCc2ccc(F)cc2)n1`, the inhibition was -1.12%. In the case of `Cc1cc(Cl)c(S(=O)(=O)N(C)c2ccccc2)cc1OCC(=O)NC1CCCCC1`, the inhibition was 2.02%. With `COc1ccc(CNC(=O)NC2CCN(c3ccnc(Nc4ccc(OC)cc4)n3)C2)cc1` (stereo not drawn) the inhibition was 1.82%. `O=C(Nc1cccc(-c2nn3ccccc3c2-c2ccnc(Nc3cccc(F)c3)n2)c1)c1c(F)ccc(F)c1Cl` was tested, and the inhibition was 6.24%. `CC1(C)N=C(N)N=C(N)N1CCc1ccccc1` was tested, and the inhibition was 8.45%. `N#Cc1cc(C(=O)Nc2ccccc2)c(N)nc1SCC(=O)Nc1ccc(Br)cc1` was tested, and the inhibition was 4.96%. `O=C(NCCc1ccc(Cl)c(Cl)c1)c1ccc(CNC(=O)c2ccc(O)c(-c3ccc(Cl)c(Cl)c3)c2)cc1` showed an inhibition of 1.06%. `COc1nc2c(CCN3CC[C@@H](NCc4cc(C#N)c5c(c4)CCO5)[C@@H](O)C3)ccnc2cc1F` showed an inhibition of 0.66%. `O=C(NCCCCCN1CCC(c2c[nH]c3ccccc23)CC1)Nc1cccc(I)c1` gave an inhibition of 5.88%. `COc1ccc(-c2cccc(NC(=O)c3cccc(Cl)c3)c2)cc1CN1CCN(C)CC1` gave an inhibition of 7.77%. In the case of `COc1cc(NCCCCCNc2cc(Cl)nc3ccccc23)nc2ccccc12`, the inhibition was 2.29%. In the case of `COc1ccc2ncc(F)c(CCN3CCC(NCc4cc(C)c5c(c4)OCCO5)CC3)c2n1`, the inhibition was 5.07%.

Reference: ChEMBL document CHEMBL3433997, “St. Jude Leishmania screening dataset” (2016)
